# Lassa entry inh = inhibitors of Lassa virus binding or cell entry; Lassa virus pseudotype entry inhibition, cell reporter; Potency, µM (titrated, usually from 37.9 µM), for inactives: at the highest dose activity change, negative = inhibition, actives largely listed as inhibitors; hit rate 1.2% among 300,000; AID 540256; calls by dose curve; tested in HEK293 cells; note: potency is the fitted concentration of half-maximal effect; nearly all actives have a fitted effect of over 50% in size
# VACV Venus inh = inhibitors of vaccinia virus (Venus reporter). Vaccinia virus Venus reporter expression, fluorescence. Potency, µM (titrated, usually from 36.5 µM), for the others: at the highest dose activity change, negative = inhibition, most hits filed as inhibitors. hit rate 0.46% among 330,000; calls by dose curve; tested in A549 cells; note: potency is the fitted concentration of half-maximal effect; nearly all actives have a fitted effect of over 30% in size
# VACV mCherry inh = vaccinia inhibition (mCherry reporter). Potency, µM (titrated, usually from 36.5 µM), inactives show at the highest dose activity change, negative = inhibition, actives largely listed as inhibitors. hit rate 0.63% among 310,000. Vaccinia virus mCherry reporter infection, fluorescence; calls by dose curve; tested in A549 cells; note: potency is the fitted concentration of half-maximal effect; nearly all actives have a fitted effect of over 35% in size
# Marburg entry inh = inhibitors of Marburg virus binding or cell entry; Marburg virus pseudotyped entry inhibition, cell reporter; Potency, µM (doses to about 37.8 µM), for inactives: at the top dose activity change, negative = inhibition, most hits filed as inhibitors; hit rate 1.8% among 300,000; AID 540276; calls by dose curve; tested in HEK293 cells; note: potency is the fitted concentration of half-maximal effect
# FMDV inh = antivirals against foot and mouth disease virus. FMDV antiviral cell-based qHTS. Potency, µM (series often up to 57.9 µM), without a hit: top-dose activity change, negative = inhibition, hits mostly inhibitors. hit rate 1.2% among 410,000. AID 1159524; calls by dose curve; tested in HEK293T cells; note: read-out not given here; potency is the fitted concentration of half-maximal effect; nearly all actives have a fitted effect of over 45% in size
# HCMV antiviral = inhibitors of human cytomegalovirus. HFF cells, HCMV-luciferase reporter, 72 h; hits give low values. activity change, negative = inhibition, % at 57.5 µM. hit rate 4.5% among 410,000; in the data active = activity change below about -60%; inconclusive = no clear call, values can overlap the other calls; inactive = above about -39%
#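 Screen run at 2 compound doses on HFFs infected with reporter HCMV, MOI 1 PFU/cell. Luciferase activity from cell lysates at 72 h post infection gave inhibition relative to buffer-only and Salinomycin wells.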
# * marks the source's active call; other numbers are inactive results; i = inactive; u = inconclusive; x = no result shown; ! = a repeat was not active; [ ] = another dose, or the depositor's remark. Shown are actives, neighbours in structure and some others; about 6.5% of the full set was active somewhere. % is set by controls: 0 for no effect and ±100 for the full control effect.
SMILES,Lassa entry inh,VACV Venus inh,VACV mCherry inh,Marburg entry inh,FMDV inh,HCMV antiviral
O=C(NCc1ccc(Cl)cc1)C1CCN(C(=O)Cc2ccccc2)CC1,-5%,-5%,-1%,1%,-19%,-68*
COc1ccc(/C=C2/SC(=S)N(CCC(=O)N3CCN(C)CC3)C2=O)cc1,u,-25%,-10%,u,17%,u
O=Cc1ccc(/C=C2\C=Cc3ccccc32)cc1,x,-18%,-9%,x,x,x
Cc1ccc(-n2nc3c(=O)n(C(C)C(=O)NCc4ccccc4C)nc(C)c3c2C)cc1 (stereo unspecified),-27%[46.1 µM],-16%,-4%,x,u,0
O=c1cc2c(nn1Cc1ccccc1)-c1ccccc1CC2,-2%,2%,i,-6%[46.1 µM],-16%,-100*
Cc1ccc(-n2nc3ccc(NC(=S)NC(=O)/C=C/c4ccco4)cc3n2)cc1,u,-8%,-10%,25%,9%,-68*
O=C(Nc1ccccc1)c1nc[nH]c1C(=O)NCc1ccccc1,x,u,-24%,x,-15%,-1
O=C(Cn1cnc2c(nnn2Cc2ccc(Cl)cc2)c1=O)c1ccccc1,x,11%,56%,x,-10%,-71*
CCC[C@]12CCN3C(=O)N[C@@H](c4ccccc4)[C@](C(=O)OCC)(C1)[C@H]32,x,x,x,9%[14.2 µM],x,x
CC(=O)c1ccc(-c2cc(F)cc3c2OC(CNC(=O)Cc2cn4ccsc4n2)C3)s1 (stereo unspecified),x,3%,-14%,x,7%,x
N=c1ccn(Cc2ccccc2Cl)cc1,-2%,u,x,u,u,-85*
CCOC(=O)c1cnc(S[C@@H]2CC(=O)N(c3cccc(OC)c3)C2=O)nc1N,x,x,x,13%,x,x
COc1cc(N(C)C)ccc1/C=C/c1ccnc2ccccc12,x,47%,-28%,x,x,x
COc1ccc(Cl)cc1NC(=O)CSc1nccn1-c1ccc(Cl)cc1,-27%[46.1 µM],-20%,-7%,x,u,-82*
COc1ccc(CN(Cc2ccccc2)C(=O)c2ccncc2)cc1COc1ccc(NC(C)=O)cc1,x,-14%,i,x,x,x
Clc1cccc(-n2ncc3c(NC4CCCCC4)ncnc32)c1,u,-20%,-28%,x,-1%,52
CCOC(=O)c1cnc(Nc2nc3ccccc3o2)nc1CSc1ncccn1,u,12%,-13%,10%,-2%,x
O=C(/C=C/c1ccc(O)c(O)c1)O[C@@H]1C[C@](O)(C(=O)O)C[C@@H](O)[C@H]1O,x,-9%,-7%,x,-20%,-60*!
Cc1cccc(C)c1OC[C@H](O)CNS(=O)(=O)c1ccccc1C(=O)N1CCOCC1,x,x,x,12%[46.1 µM],x,x
S=C(NCc1ccccc1)N1CCn2cccc2C1c1cccnc1 (stereo unspecified),u,-6%,-10%,u,36%,-71*
CCc1noc(C)c1C(=O)N1CCOc2ccc(CN3CCN(c4ccccn4)CC3)cc2C1,x,-8%,-11%,x,-10%,x
O=C1/C(=C\c2cccc(O)c2)SC(=S)N1Cc1ccccc1,x,x,x,x,0%,-74*
COCCn1c(N2CCN(c3ccccc3)CC2)nc2c1c(=O)n(C)c(=O)n2C,x,-2%,-15%,0%[46.1 µM],u,-22
CCOc1cc2c(cc1O)C(=NOC)CC1C2CCC2(C)C(O)CCC12 (stereo unspecified),u,u,u,u,1%,-73*
Cc1nnc(N2CCCC(C(=O)NCc3ccccc3)C2)c2nn(-c3ccccc3)c(C)c12 (stereo unspecified),17%[46.1 µM],-18%,-20%,x,9%,1
SMILES,Lassa entry inh,VACV Venus inh,VACV mCherry inh,Marburg entry inh,FMDV inh,HCMV antiviral
COCC(=O)N1CCC(Oc2ccc(C(=O)N3CCCCCCC3)cc2)CC1,-5%,-11%,i,-2%,18%,7
COc1ccc(CCNCC2C(Oc3ccc(Cl)cc3)C(=O)N2c2ccccc2C)cc1OC (stereo unspecified),5%[46.1 µM],-23%,i,11µM*,u,u
O=C(NCC1CCN(Cc2ccc(F)cc2)CC1)c1cc2ccc3cccnc3c2[nH]1,u,u,-29%,x,0%,-68*
O=C1[C@H]2[C@H]3[C@H](O)[C@H](O)C/C(=N/OCc4ccccc4)[C@@H]3CC[C@@H]2C(=O)N1C1CCCCC1,x,x,x,-14%[14.2 µM],x,x
CCCNC(=O)CCc1c(C)nc2nc(CNC(=O)c3ccccc3)nn2c1C,3%[46.1 µM],8%,6%,-22%[46.1 µM],13%,2
CCC1CCCCN1C(=S)NCc1ccccc1 (stereo unspecified),-3%,-4%,-20%,u,21%,39
CCOC(=O)N1CCN(S(=O)(=O)Cc2ccccc2)CC1,1%,10%,x,0%,-9%,-4
N#CCCn1c(=O)c(-c2cc(F)cc(F)c2)nc2cnc(N3CCOCC3)nc21,x,x,x,x,-10%,x
Cc1ccc(C)c(-n2c3nc(=O)n(C)c(=O)c-3cc3ccccc32)c1,x,x,x,x,-18%,-20
COc1ccc(NC(=O)CCCOc2ccc(C)cc2)cc1S(=O)(=O)N1CCCCC1,x,-22%,i,x,u,-11
Cc1cc(C(=O)NCC2CCC3(CCN(Cc4cc(F)ccc4F)CC3)O2)n(C)n1 (stereo unspecified),x,-11%,-20%,x,0%,x
Oc1c(Br)cc(Br)cc1/C=N/Nc1ccc(Cl)nn1,u,-7%,-13%,-1%[46.1 µM],1%,-97*
COc1ccc(Nc2cc(C(=O)NCCCN(C)Cc3ccccc3)c3ccccc3n2)cc1,-14%[46.1 µM],-23%,u,x,-13%,-93*
COc1ccc(NC(=O)CCS(=O)(=O)c2ccc3nc(C)sc3c2)cc1Cl,16%[46.1 µM],-18%,-21%,x,-23%,-15
CCc1nnc(NC(=O)c2ccc(Cl)c(S(=O)(=O)N3CCc4ccccc43)c2)s1,-14%,-19%,x,u,u,-36
CCN1/C(=C/C=C/C2=[N+](CC)c3ccccc3C2(C)C)C(C)(C)c2ccccc21,x,x,i,x,3.5µM*,-99*
CC(C)(C)OC(=O)NCCCCc1cn(CC(=O)N2CCN(C(=O)OC(C)(C)C)CC2)nn1,x,-10%,-22%,x,-24%,-80*
Cc1ccc(CC(=O)NO)cc1,x,-12%,-9%,x,x,x
OCCNCc1c(OCc2ccc(Cl)cc2)ccc2ccccc12,u,-19%,-37%,5.6µM*,-21%,-79*
CN1C2CCC1/C(=C\c1ccccc1F)C(=O)/C2=C/c1ccccc1F,-26%,u,11µM*,2%,-16%,-72*
Cc1ccc(CC2(OCCN(C)C)CCC(C(C)(C)C)CC2)cc1 (stereo unspecified),u,u,u,10µM*,u,u
C[C@]12CC[C@@H](O)C[C@@H]1CC[C@@H]1[C@@H]2CC[C@]2(C)C=CC[C@@H]12,x,-15%,i,x,-3%,x
CC(C)NC(=O)c1cn(C2CCC(NC(=O)C(C)(C)C)CC2)nn1 (stereo unspecified),x,-5%,-4%,x,-2%,x
COc1cc2c(cc1OC)C1N(CC2)C(=O)CCC12C(=O)CCCC2=O (stereo unspecified),x,x,x,x,-20%,x
